# Only some compounds are listed: those with a hit (about 1.5% of all), similar ones and a draw of the others.
# PV pol inh: poliovirus RdRp elongation inhibitors, primary screen, biochemical, fluorescence polarization, total intensity; Genome polyprotein (Poliovirus type 1 (strain Mahoney)), P03300; poliovirus polymerase elongation; stronger effect = lower value; % elongation, % (compound at 16.7 µg/mL); 150,000 compounds, 0.66% hits; in the data active = % elongation below about 90%
# AID504770: growth inhibition of E. coli YBA685, primary screen, V. cholerae RctB inhibitors; AID 504770, 2011; E. coli YBA685 rctB-dependent plasmid, OD600 growth, 3 h; stronger effect = lower value; z-score (no concentration beside the values); 130,000 compounds, 0.27% hits; in the data active = z-score below about -2, passing the limit was not always enough
# MbtI inh: MbtI salicylate synthase inhibitors, primary screen, biochemical, fluorescence intensity; P9WFX0; purified MbtI enzyme, fluorescence intensity read-out; inhibition, % (no concentration beside the values); 100,000 compounds, 0.89% hits; AID 493033, 2011; in the data active = inhibition mostly above about 56%, no sharp cut-off; inactive = mostly below about 77%
# Target sequence (P9WFX0 whole entry, looked up): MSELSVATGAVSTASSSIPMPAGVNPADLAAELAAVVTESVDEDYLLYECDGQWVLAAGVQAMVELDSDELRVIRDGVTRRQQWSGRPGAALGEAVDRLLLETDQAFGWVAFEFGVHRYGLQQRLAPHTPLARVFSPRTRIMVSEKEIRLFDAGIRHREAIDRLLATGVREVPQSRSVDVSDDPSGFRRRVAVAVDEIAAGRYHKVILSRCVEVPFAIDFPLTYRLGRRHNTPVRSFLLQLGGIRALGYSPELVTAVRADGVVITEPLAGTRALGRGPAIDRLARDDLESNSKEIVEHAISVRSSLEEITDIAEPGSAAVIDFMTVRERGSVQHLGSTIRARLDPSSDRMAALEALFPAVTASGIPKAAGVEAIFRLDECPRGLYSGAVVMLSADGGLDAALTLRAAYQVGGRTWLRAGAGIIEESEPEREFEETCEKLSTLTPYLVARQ
# Mtb MenB inh: M. tuberculosis MenB inhibitors, primary screen, biochemical, absorbance; MenB enzyme assay, absorbance read-out; inhibition, % (no concentration beside the values); 100,000 compounds, 0.43% hits; AID 540299, 2011; in the data active = inhibition above about 21%, passing the limit was not always enough
# Numbers stand for hits; – = inactive; · = no result shown; ! = a repeat was not active.
SMILES,PV pol inh,AID504770,MbtI inh,Mtb MenB inh
NNc1ccc(Cl)c(Cl)c1,–,-3.6,–,·
c1ccc(CC(NCc2c[nH]c3ccccc23)c2ccccc2)cc1 (stereo not given),·,-3.1,–,·
N#CCc1nc(-c2cccc(Cl)c2)n[nH]1,–,–,74,–
O=C(Oc1ccc(Br)cc1F)C1CC(=O)N(c2ccc3c(c2)OCCO3)C1 (stereo not given),87,–,–,–
Cc1ccc2c(c1)n([O-])c1c([n+]2=O)CCCC1,–,–,–,–
COC(=O)/C=C1/OC(c2ccc(Cl)cc2)=CC1=O,–,–,100,–
Cc1cc(C(=O)COC(=O)c2ccc3c(c2)NC(=O)CS3)c(C)n1Cc1cccs1,–,–,–,–
Cc1ccc(N2C(=O)CC(NCc3ccc(S(N)(=O)=O)cc3)C2=O)cc1Cl (stereo not given),–,–,–,–
CSc1cccc(N2C(=O)C=CC2=O)c1,·,-2.2,·,·
Nn1c(SCC(=O)NCc2ccc3c(c2)OCO3)nncc1=O,–,–,–,–
c1ccc(OCc2nn3c(-c4ccccc4)nnc3s2)cc1,–,–,86,–
Cc1sc2nc(SCC(=O)c3ccc(O)cc3O)[nH]c(=O)c2c1C,76,–,88,–
O=C(O)c1cnc2ccccn2c1=O,–,–,–,27
CCCNc1nc(Cl)nc(Cl)n1,–,–,–,–
Cc1cccc(C)c1OCc1nc2c3cnn(-c4ccccc4Br)c3ncn2n1,–,·,·,·
CCSc1cc(C(F)(F)F)nc2cc(C(C)(C)C)nn12,–,–,87,–
Cc1ccc(Nc2ccc(N3CCN(C(=O)CCc4ccccc4)CC3)nn2)cc1,–,–,–,–
Nc1sc(=S)nc2ccccc12,–,–,52,–
O=C(/C=C/c1ccco1)OCN1C(=O)c2ccccc2C1=O,–,–,–,–
N#Cc1nc(-c2ccccc2)oc1N1CCN(C(c2ccccc2)c2ccccc2)CC1,–,–,–,–
O=C(Cn1cnc2c(nc3n2CCCCC3)c1=O)NC1CCCCCC1,–,-2.1,–,–
COC(=O)c1sc(NC(=O)c2ccccc2)c(C(=O)OC)c1C,68,–,·,–
Cc1ccc(N(O)S(=O)(=O)c2ccc(C)cc2)cc1,–,–,64.9,–
C/C(N)=C(/C#N)C(=O)CSc1ncccn1,–,–,–,–
FC(F)(F)c1cccc(Nc2nc3nonc3nc2Nc2ccc(Cl)cc2)c1,–,·,·,·
SMILES,PV pol inh,AID504770,MbtI inh,Mtb MenB inh
Cc1cccc(C)c1OCc1nc2c3cnn(-c4ccccc4F)c3ncn2n1,75.0,·,·,·
COc1ccc2c(c1)-c1nc(/N=C/c3ccc(C)o3)sc1CC2,–,–,82.4,–
CCn1c(COc2ccc(C)cc2)nnc1SCC(=O)N1CCCc2ccccc21,–,–,–,–
Cc1ccc(OC(=O)C23CC4CC(CC(C4)C2)C3)cn1,–,–,–,42
Cc1ccc(C)c(-n2nnnc2SCC(=O)N2CCCCC2C(N)=O)c1 (stereo not given),–,–,–,–
Cc1ccc(C2C(C#N)=C(N)OC(C3CC3)=C2C#N)cc1 (stereo not given),–,–,–,–
C=C(C)CN(CC)C(=O)CSc1nc2ncc(Cl)cc2[nH]1,88,–,–,–
CCc1cccc(NC(=O)Nc2cn(C)c(=O)c3ccccc23)c1,79.0,·,·,·
O=C(c1ccccc1)c1ccc(C(=O)c2ccccc2)cc1,82,–,·,–
O=C(O)c1cc(-c2ccc(F)cc2)on1,–,–,·,47.4
COc1ccc(/C=C2\SC(=O)N(CCNC(=O)[C@@H]3CCCN3C(=O)OC(C)(C)C)C2=O)cc1,–,–,–,–
COc1ccccc1N1CCN(C(=O)c2ccccc2C(F)(F)F)CC1,–,–,–,–
CCC(C)NC(=O)c1nc2c(nnn2Cc2ccccc2Cl)c(=O)[nH]1 (stereo not given),–,–,–,–
S=c1n(CN2CCOCC2)c2ccccc2n1-c1ccccc1,72,–,99,–
Cc1ccc(Cl)cc1NC(=O)Cn1c(=O)c(CNc2ccccc2)cc2cc3c(cc21)OCCO3,–,·,·,·
COc1ccc(S(N)(=O)=O)cc1C,–,–,–,–
c1ccc(-c2nnc3sc(-c4ccc5c(c4)OCO5)nn23)cc1,–,–,–,–
O=C(C1=C2Sc3ccccc3N2CC(C(=O)c2ccccc2)C1)c1ccccc1 (stereo not given),–,–,–,–
S=C(c1ccc(Br)cc1)N1CCCC1,–,–,·,–
CCOC(=O)c1c(NC(=O)c2cc(-c3cccc(OC)c3)on2)sc(C)c1C,–,–,–,–
O=C(Nc1nccs1)c1ccc(S(=O)(=O)N2CCCc3ccccc32)cc1,–,–,–,–
O=C(COc1ccc(Cl)cc1Cl)NO,·,-5.4,·,·
O=C(NC1CCCCCCC1)c1cc(-c2ccc(Cl)cc2)n[nH]1,–,–,–,–
C=CCSC1=N/C(=C\c2ccccc2)C(=O)N1c1ccc(OC)cc1,–,–,–,–
O=c1c2ccccc2n2c(=O)[nH]nc2n1Cc1ccc(F)cc1,–,–,–,–
SMILES,PV pol inh,AID504770,MbtI inh,Mtb MenB inh
CCN(CC)C(=S)Nc1ccc2oc(N(C)C)nc2c1,90,–,·,–
O=c1c2c(-c3cccs3)csc2[nH]c(=S)n1-c1ccccc1,83.0!,–,99.3!,–
CCOC(=O)c1c(NC(=O)c2cc(-c3ccc(OC)c(OC)c3)on2)sc(C)c1C,–,·,·,·
COc1ccc(/C=C2/C(=O)N(C)c3ccccc32)cc1,–,–,–,–
c1coc(-c2nnc(-c3ccco3)nn2)c1,43,–,–,–
CC1=C/C(=N\S(=O)(=O)c2ccccc2)C=CC1=O,–,–,101,–
Nc1cc(=O)[nH]c2n[nH]c(=S)n12,–,–,100,33
CC1CCc2cc(F)cc3c(=O)c(C(=O)O)cn1c23 (stereo not given),–,-3.4,–,–
CC1CN(C)CC(C)C1(O)c1ccccc1 (stereo not given),–,–,·,–
Cc1ccccc1Nc1nc(N)nc(COC(=O)Cc2c[nH]c3ccccc23)n1,–,–,–,–
CCCn1cnc2c1c(=O)[nH]c(=O)n2C,·,-3.7,·,·
Cc1ccc2c(C)c(C(=O)N(Cc3ccco3)Cc3ccccc3Cl)oc2c1C,–,–,–,–
Nn1c(SCC(=O)NCc2ccc3c(c2)OCO3)nnc1C1CC1,–,–,81,–
COc1ccc(S(=O)(=O)c2cn(Cc3ccccc3)c3ccc(OC)cc3c2=O)cc1,–,·,·,·
O=c1[nH]snc1N1CCOCC1,·,–,–,·
COc1ccc2c(c1)Cc1sc(NC(=O)c3ccc(Cl)cc3)nc1-2,88,·,·,·
Cc1cccc(NC(=O)CSc2nnc(C)c(=O)[nH]2)c1,–,·,·,·
CCNc1nc(Cl)nc(NCC)n1,–,–,–,·
Oc1ccccc1-c1nc(/C=C/c2ccccc2Cl)no1,41,·,·,·
O=Nc1c(O)[nH]c2cc3c(cc12)OCCO3,86.0,–,–,–
COc1ccc(CN(Cc2nc3ccccc3c(=O)[nH]2)C(=O)NCc2ccccc2)cc1,–,-3.55,–,–
O=C1CC(c2nnc(Cc3cccc(Cl)c3)o2)CN1c1ccccc1 (stereo not given),–,·,·,·
COc1ccc2cc(/C=C3/C(=O)NC(=S)N3C(C)=O)c(N3CCOCC3)nc2c1,–,–,–,–
COc1cccc(C(=O)Nc2sc3c(c2C(N)=O)CCN(C(C)=O)C3)c1OC,–,–,–,–
Cc1cc(C)cc(OC(=O)c2cccnc2)c1,–,–,–,–

# Compound activity: PubChem BioAssay, ICCB-Longwood Screening Facility, Harvard Medical School
